Source: PubChem BioAssay
Rows were chosen to be rich in hits. Some 18% of all compounds tested hit in one or more screens of this group.
DT40 TDP1 no CPT: qHTS for Inhibitors of human tyrosyl-DNA phosphodiesterase 1 (TDP1): qHTS in cells in absence of CPT; 15% of 420,000 active; Potency, µM (top dose mostly 46.2 µM), most hits filed as inhibitors; DT40 Tdp1-/- hTDP1 cells, no CPT, ATP luminescence, 48 h; note: nearly all actives have a fitted effect of over 55% in size
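Stably hTDP1-transfected Tdp1-null chicken DT40 cells were treated with library compounds minus camptothecin and grown for at least 48 hr at 37 °C, after which cellular ATP was quantified by luminescence.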
IL1B secr inh: qHTS for Inhibitors of Inflammasome Signaling: IL-1-beta AlphaLISA Primary Screen; THP-1 LPS/ATP IL-1B secretion, AlphaLISA, 16 h; active compounds read low; activity change, % at 57.5 µM; 4.7% of 360,000 active; AID 743279, 2014; in the data active = activity change below about -50%; inconclusive = mostly about -30% to -49%
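THP-1 cells pretreated 1 hr with compounds (up to 57.5 uM final), then stimulated with LPS (250 ng/mL final) plus ATP (1.25 mM final); secreted IL-1B measured by AlphaLISA after 16 hr, decreased signal indicating inhibition.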
DT40 TDP1 CPT: qHTS for Inhibitors of human tyrosyl-DNA phosphodiesterase 1 (TDP1): qHTS in cells in presence of CPT; Potency, µM (highest dose often 46.2 µM), actives largely listed as inhibitors; chicken DT40 Tdp1-/-;hTDP1 cells + 20 nM CPT, ATP luminescence, 48 h; 12% of 420,000 active; note: nearly all actives have a fitted effect of over 55% in size
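Chicken DT40 Tdp1-/- cells complemented with human TDP1, 400 cells/well, exposed to compounds plus 20 nM camptothecin for at least 48 h at 37 C; viability read as ATP content by CellTiter-Glo luminescence.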
TDP1 block: qHTS Assay for Inhibitors of Tyrosyl-DNA Phosphodiesterase (TDP1); recombinant TDP1, AlphaScreen DNA substrate cleavage; Tyrosyl-DNA phosphodiesterase 1 (Homo sapiens), Q9NUW8; Potency, µM (doses to about 130 µM), usual class: inhibitors; AID 485290, 2010; 0.28% of 350,000 active; note: nearly all actives have a fitted effect of over 40% in size
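AlphaScreen read-out: signal falls as enzyme removes the 3' tyrosine-FITC from a 5'-biotinylated DNA oligo (15 nM, 5 min, RT). Enzyme was E. coli-made recombinant Tdp1 at 1 nM, exposed to compound for 15 min beforehand; beads 10 ug/ml, 10 min.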
TGFb inhibitor: qHTS for Inhibitors of TGF-b. 1.2% of 410,000 active. Potency, µM (top dose mostly 46.1 µM), most hits filed as inhibitors. HepG2 CAGA-GFP TGF-b/SMAD3 reporter, GFP fluorescence, 18 h; TGF-beta stimulated, 500 pg/mL final; note: nearly all actives have a fitted effect of over 65% in size
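GFP signal (ex488/em500-530) from TGF-beta-stimulated HEPG2 CAGA-GFP cells, 500 pg/mL final, 18 h at 37 degrees C in DMEM plus 1% FBS, normalized to unstimulated and DMSO-stimulated controls.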
HepG2 tox: qHTS for Inhibitors of TGF-b: Cytotox Counterscreen; HepG2 CAGA-GFP viability, ATP luminescence, 18 h; 0.76% of 410,000 active; AID 588856, 2011; Potency, µM (titrated, usually from 46.1 µM), actives largely listed as cytotoxic
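HepG2 CAGA-GFP cells (1000/well, DMEM with 1% FBS) received compound, then TGF-beta at 500 pg/mL final, and were incubated 18 hours at 37 degrees C. Viability was read by CellTiter-Glo luminescence. Media-only wells were set as complete cell-killing and DMSO as no toxicity.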
A number is an active result; 0 = inactive; ? = inconclusive; - = not tested or not shown; [ ] = remark or other dose. Unless noted, calls come from the whole dose curve; as a rule, active = well fitted curve in the direction sought with a large enough effect; inconclusive = small, poorly fitted or top-dose-only effect, or another doubt; inactive = no such curve, though single readings can be large; an effect the other way counts as inactive or inconclusive.

SMILES	DT40 TDP1 no CPT	IL1B secr inh	DT40 TDP1 CPT	TDP1 block	TGFb inhibitor	HepG2 tox
Cc1cnc(C(=O)OCc2csc(CC(=O)Nc3ccccc3C)n2)cn1	0	0	0	0	0	0
COCCNC(=O)c1cc(S(=O)(=O)N2CCCCC2)ccc1N1CCOCC1	0	0	0	0	0	0
CC1C(=O)N(Cc2cn(CCC3OCCCO3)nn2)CCS(=O)(=O)N1Cc1ccc(-c2ccncc2)cc1 (stereo not drawn)	9.2µM	0	0	-	0	0
CCOC(=O)C(CC)Sc1ccc2nnc(-c3ccc(F)cc3)n2n1 (stereo not drawn)	?	-	20µM	0	0	0
CC(C)C1C(=O)N(Cc2cn(CCC3OCCO3)nn2)CCS(=O)(=O)N1Cc1ccc(-c2cccc(N(C)C)c2)cc1 (stereo not drawn)	?	0	0	-	0	0
O=C(Cn1c(=O)n(-c2ccc(Cl)cc2)c(=O)c2c3c(sc21)CCC3)c1ccc(F)cc1	9.2µM	-	8.2µM	0	0	0
CCOC(=O)c1c(S(=O)(=O)N2CCCCC2C)c(C)n(C)c1C (stereo not drawn)	10.3µM	0	?	0	0	0
Cc1ccc(S(=O)(=O)N2CCC(=O)N(C(COCc3ccccc3)C(C)C)CC2)cc1 (stereo not drawn)	?	0	?	0	0	0
COc1ccc(-c2noc(CN(Cc3nccn3C)C(C)C)n2)cc1	?	0	0	-	0	0
Cc1cc(C)c(C)c(OCCCCN2CCCCC2)c1	0	0	0	0	0	0
C=CCNC(=S)Nc1ccc2nc(C)c(C)nc2c1	18.4µM	0	?	0	0	0
COc1ccc(C(C(=O)NC(C)(C)C)n2c(=O)c(-c3ccco3)nc3ccccc32)cc1 (stereo not drawn)	23.1µM	0	?	-	-	-
CC(=O)c1cccc(OCc2cc(C(=O)NCCC3=CCCCC3)no2)c1	?	0	?	0	0	0
COc1cccc(NC2=C(C#N)C(=O)NC(c3cccc(OC)c3O)S2)c1 (stereo not drawn)	0	0	0	0	?	0
COc1ccc(NC(=O)C(C)n2nnc3sc(-c4ccccc4)cc3c2=O)cc1Cl (stereo not drawn)	6.5µM	-	13µM	0	0	0
CCN1C(=O)c2ccccc2S(=O)c2ccc(C(=O)N3CCN(c4cccc(C)c4)C(C)C3)cc21 (stereo not drawn)	16µM	-	?	0	0	0
O=C(c1ccc(-c2ccccc2Cl)s1)N1CCOCC1	0	?	0	-	0	0
CN[C@H](CC(C)C)C(=O)N[C@H]1C(=O)N[C@@H](CC(N)=O)C(=O)N[C@H]2C(=O)N[C@H]3C(=O)N[C@H](C(=O)N[C@H](C(=O)O)c4cc(O)cc(O)c4-c4cc3ccc4O)[C@H](O)c3ccc(c(Cl)c3)Oc3cc2cc(c3O[C@@H]2O[C@H](CO)[C@@H](O)[C@H](O)[C@H]2O[C@H]2C[C@](C)(N)[C@H](O)[C@H](C)O2)Oc2ccc(cc2Cl)[C@H]1O	-	-	-	0	-	-
COCCN(C)C(=O)c1cnn(-c2ncc3c(n2)-c2ccccc2CCC3)c1C1CC1	0	-	0	-	-	-
COc1ccccc1CCNC(=O)Cc1c(C)c2cc3c(C(C)(C)C)coc3c(C)c2oc1=O	21µM	-	26µM	0	0	0
COc1cc(/C=N/NC(=S)NCCN2CCOCC2)cc(OC)c1O	0	0	0	0	0	0
COc1cc(CNCc2ccccn2)ccc1OCc1ccccc1Cl	?	0	?	0	0	0
O=C(N/N=C/c1cccs1)c1ccc2c(c1)OCO2	0	0	0	0	0	0
CC(C)(C)C(=O)NC(=S)Nc1ccc(Cc2ccncc2)cc1	?	-64.8	?	0	?	0
